Results taken from the supplement of paper PMC10849652.
About 7,900 targets were measured; listed, in parts, are those with a hit and a random draw of the rest. About 0.6% of all pairs of compound and target were hits. Unmarked numbers belong to inactive results.

What was measured:
Assay in all cases: log2 fold change, soluble protein after heating vs DMSO (PISA); higher = thermal stabilisation; K562 cells, 10 uM, 30 min; active = over 0.2 and 3.5 SD of the protein, either way, in both replicates (recomputed)
[1] = compound: CS(=O)(=O)c1ccc(-c2cnc(N)c(C(=O)Nc3ccccc3)n2)cc1
How it was run: (§1)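 K562 cells (2×10^6 cells/mL) were treated with 10 μM compound for 30 min, and aliquots were heated for 3 min over 48°C-58°C. Pooled aliquots were extracted in PBS with 0.5% NP-40 at 4°C, and the supernatant after 21,000xg for 90 min was measured by TMTpro 16plex LC-MS/MS with channel sums equalised. Reported thermal stability, relative to control samples and from duplicates, is a log2 fold change.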

crizotinib = compound: C[C@@H](Oc1cc(-c2cnn(C3CCNCC3)c2)cnc1N)c1c(Cl)ccc(F)c1Cl [crizotinib]
How it was run: as §1

[2] = compound: C[C@@H]1COCCN1C2=NC(=NC(=C2)C3(CC3)S(=O)(=O)C)C4=C5C=CNC5=CC=C4
How it was run: as §1

[3] = compound: C[C@H](C1=CC=C(C=C1)C(=O)NC2=C3C=CNC3=NC=C2)N
How it was run: as §1

duvelisib = compound: C[C@H](Nc1ncnc2nc[nH]c12)c1cc2cccc(Cl)c2c(=O)n1-c1ccccc1 [duvelisib]
How it was run: as §1

gandotinib = compound: Cc1cc(Nc2cc(CN3CCOCC3)c3nc(C)c(Cc4ccc(Cl)cc4F)n3n2)n[nH]1 [gandotinib]
How it was run: as §1

tozasertib = compound: Cc1cc(Nc2cc(N3CCN(C)CC3)nc(Sc3ccc(NC(=O)C4CC4)cc3)n2)n[nH]1 [tozasertib]
How it was run: as §1

[4] = compound: Cc1cc(SCc2sc(-c3ccc(C(F)(F)F)cc3)nc2C)ccc1OCC(=O)O
How it was run: as §1

doramapimod = compound: Cc1ccc(-n2nc(C(C)(C)C)cc2NC(=O)Nc2ccc(OCCN3CCOCC3)c3ccccc23)cc1 [doramapimod]
How it was run: as §1

ispinesib = compound: Cc1ccc(C(=O)N(CCCN)[C@@H](c2nc3cc(Cl)ccc3c(=O)n2Cc2ccccc2)C(C)C)cc1 [ispinesib]
How it was run: as §1

bafetinib = compound: Cc1ccc(NC(=O)c2ccc(CN3CC[C@H](N(C)C)C3)c(C(F)(F)F)c2)cc1Nc1nccc(-c2cncnc2)n1 [bafetinib]
How it was run: as §1

[5] = compound: Cc1cccc(CC(=O)N2CCc3c2ccc(-c2cn(C)c4ncnc(N)c24)c3F)n1
How it was run: as §1

nilotinib = compound: Cc1cn(-c2cc(NC(=O)c3ccc(C)c(Nc4nccc(-c5cccnc5)n4)c3)cc(C(F)(F)F)c2)cn1 [nilotinib]
How it was run: as §1

[6] = compound: Cc1nc(Nc2n[nH]c3c2CN(C(=O)N[C@H](CN(C)C)c2ccccc2)C3(C)C)c2sccc2n1
How it was run: as §1

dasatinib = compound: Cc1nc(Nc2ncc(C(=O)Nc3c(C)cccc3Cl)s2)cc(N2CCN(CCO)CC2)n1 [dasatinib]
How it was run: as §1

[7] = compound: Cc1ncc(-c2ccnc(Nc3ccc(S(C)(=O)=O)cc3)n2)n1C(C)C
How it was run: as §1

[8] = compound: Cn1cc(-c2ccc3c(c2)CCN3C(=O)Cc2cccc(C(F)(F)F)c2)c2c(N)ncnc21
How it was run: as §1

[9] = compound: Cn1cc(-c2ccc3nnc(C(F)(F)c4ccc5ncccc5c4)n3n2)cn1
How it was run: as §1

tipifarnib = compound: Cn1cncc1[C@@](N)(c1ccc(Cl)cc1)c1ccc2c(c1)c(-c1cccc(Cl)c1)cc(=O)n2C [tipifarnib]
How it was run: as §1

mubritinib = compound: FC(F)(F)c1ccc(/C=C/c2nc(COc3ccc(CCCCn4ccnn4)cc3)co2)cc1 [mubritinib]
How it was run: as §1

UniProt Q96GQ5, sequence (Q96GQ5 whole entry, looked up): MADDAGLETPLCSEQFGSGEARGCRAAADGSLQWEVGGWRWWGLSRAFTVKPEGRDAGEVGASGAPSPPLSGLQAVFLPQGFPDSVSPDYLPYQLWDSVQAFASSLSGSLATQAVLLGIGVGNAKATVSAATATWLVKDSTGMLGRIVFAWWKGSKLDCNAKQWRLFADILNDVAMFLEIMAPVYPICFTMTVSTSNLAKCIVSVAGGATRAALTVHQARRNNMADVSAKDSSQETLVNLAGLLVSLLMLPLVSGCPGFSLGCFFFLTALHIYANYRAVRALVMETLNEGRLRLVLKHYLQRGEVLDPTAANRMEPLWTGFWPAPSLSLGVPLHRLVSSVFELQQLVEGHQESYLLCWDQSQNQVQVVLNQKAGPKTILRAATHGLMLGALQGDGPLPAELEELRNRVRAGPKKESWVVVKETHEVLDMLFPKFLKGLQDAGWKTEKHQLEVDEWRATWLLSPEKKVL
UniProt Q96KA5, sequence (Q96KA5 whole entry, looked up): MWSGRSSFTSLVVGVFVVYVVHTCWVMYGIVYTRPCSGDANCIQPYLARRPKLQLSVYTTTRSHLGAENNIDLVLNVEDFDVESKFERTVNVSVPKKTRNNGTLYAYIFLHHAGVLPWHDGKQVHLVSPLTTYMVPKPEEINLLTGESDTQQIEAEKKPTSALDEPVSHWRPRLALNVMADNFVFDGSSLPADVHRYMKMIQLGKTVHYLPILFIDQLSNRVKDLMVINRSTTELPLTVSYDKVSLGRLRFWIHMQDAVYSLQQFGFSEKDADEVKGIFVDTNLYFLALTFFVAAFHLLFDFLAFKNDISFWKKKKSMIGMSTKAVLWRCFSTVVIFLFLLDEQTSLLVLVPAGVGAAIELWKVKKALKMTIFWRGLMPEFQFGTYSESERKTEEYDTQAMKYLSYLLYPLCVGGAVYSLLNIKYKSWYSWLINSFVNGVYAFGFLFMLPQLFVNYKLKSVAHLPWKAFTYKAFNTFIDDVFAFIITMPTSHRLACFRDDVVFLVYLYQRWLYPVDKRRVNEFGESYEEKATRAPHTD
UniProt Q9UIV1, sequence (Q9UIV1 whole entry, looked up): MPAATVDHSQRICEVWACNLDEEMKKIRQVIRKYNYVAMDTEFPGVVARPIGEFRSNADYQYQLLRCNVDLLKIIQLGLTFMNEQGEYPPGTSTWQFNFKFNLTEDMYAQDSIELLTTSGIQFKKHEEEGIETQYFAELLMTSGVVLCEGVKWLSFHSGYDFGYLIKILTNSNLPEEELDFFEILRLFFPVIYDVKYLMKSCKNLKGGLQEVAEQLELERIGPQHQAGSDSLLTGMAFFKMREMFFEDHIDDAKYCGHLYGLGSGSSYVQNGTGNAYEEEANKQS
UniProt P46108, sequence (P46108 whole entry, looked up): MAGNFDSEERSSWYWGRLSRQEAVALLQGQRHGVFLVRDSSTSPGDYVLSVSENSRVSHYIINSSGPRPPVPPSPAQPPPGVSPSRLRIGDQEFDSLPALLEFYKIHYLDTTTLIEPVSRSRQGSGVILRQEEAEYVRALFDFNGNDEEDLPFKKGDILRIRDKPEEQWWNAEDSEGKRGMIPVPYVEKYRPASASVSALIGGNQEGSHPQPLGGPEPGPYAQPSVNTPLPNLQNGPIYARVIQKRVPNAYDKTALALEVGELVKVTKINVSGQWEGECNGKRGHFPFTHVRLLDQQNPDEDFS
UniProt P08962, sequence (P08962 whole entry, looked up): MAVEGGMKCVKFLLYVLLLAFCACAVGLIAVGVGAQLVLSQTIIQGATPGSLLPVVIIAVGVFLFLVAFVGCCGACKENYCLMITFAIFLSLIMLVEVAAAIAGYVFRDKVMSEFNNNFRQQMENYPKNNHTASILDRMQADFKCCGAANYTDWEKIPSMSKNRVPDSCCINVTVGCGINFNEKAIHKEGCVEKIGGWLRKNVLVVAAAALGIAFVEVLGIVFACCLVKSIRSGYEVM
UniProt P42574, sequence (P42574 whole entry, looked up): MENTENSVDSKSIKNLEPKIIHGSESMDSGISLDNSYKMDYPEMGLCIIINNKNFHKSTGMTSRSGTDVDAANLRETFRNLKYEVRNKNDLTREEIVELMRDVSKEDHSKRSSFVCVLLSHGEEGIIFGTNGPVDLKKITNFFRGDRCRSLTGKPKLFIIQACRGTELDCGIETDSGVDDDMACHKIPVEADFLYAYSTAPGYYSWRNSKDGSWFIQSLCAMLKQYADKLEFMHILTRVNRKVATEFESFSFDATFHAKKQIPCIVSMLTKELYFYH
UniProt Q9ULV3, sequence (Q9ULV3 whole entry, looked up): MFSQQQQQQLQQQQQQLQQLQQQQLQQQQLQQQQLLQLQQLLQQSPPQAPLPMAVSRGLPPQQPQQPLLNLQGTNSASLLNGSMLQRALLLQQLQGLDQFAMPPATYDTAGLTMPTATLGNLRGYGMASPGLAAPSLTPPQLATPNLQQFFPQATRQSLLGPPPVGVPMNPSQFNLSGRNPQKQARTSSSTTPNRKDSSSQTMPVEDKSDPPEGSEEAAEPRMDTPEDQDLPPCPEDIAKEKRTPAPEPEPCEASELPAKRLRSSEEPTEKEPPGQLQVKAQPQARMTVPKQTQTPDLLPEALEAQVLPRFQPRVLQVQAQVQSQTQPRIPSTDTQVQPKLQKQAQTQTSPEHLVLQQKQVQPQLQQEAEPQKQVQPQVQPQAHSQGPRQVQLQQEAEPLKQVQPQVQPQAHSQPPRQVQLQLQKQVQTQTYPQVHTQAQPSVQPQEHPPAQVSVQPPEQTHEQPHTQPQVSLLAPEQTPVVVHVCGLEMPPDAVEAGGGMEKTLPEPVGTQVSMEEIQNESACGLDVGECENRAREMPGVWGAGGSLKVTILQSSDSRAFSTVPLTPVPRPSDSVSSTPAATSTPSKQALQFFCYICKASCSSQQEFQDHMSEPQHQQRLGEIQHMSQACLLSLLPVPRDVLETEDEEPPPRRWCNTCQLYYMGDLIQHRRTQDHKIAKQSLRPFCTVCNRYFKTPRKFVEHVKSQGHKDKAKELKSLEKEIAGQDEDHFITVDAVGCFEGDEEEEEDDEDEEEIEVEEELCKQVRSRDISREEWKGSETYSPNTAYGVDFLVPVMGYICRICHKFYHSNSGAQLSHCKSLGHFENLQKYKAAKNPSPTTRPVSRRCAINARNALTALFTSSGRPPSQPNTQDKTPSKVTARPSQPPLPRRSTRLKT
UniProt P55060, sequence (P55060 whole entry, looked up): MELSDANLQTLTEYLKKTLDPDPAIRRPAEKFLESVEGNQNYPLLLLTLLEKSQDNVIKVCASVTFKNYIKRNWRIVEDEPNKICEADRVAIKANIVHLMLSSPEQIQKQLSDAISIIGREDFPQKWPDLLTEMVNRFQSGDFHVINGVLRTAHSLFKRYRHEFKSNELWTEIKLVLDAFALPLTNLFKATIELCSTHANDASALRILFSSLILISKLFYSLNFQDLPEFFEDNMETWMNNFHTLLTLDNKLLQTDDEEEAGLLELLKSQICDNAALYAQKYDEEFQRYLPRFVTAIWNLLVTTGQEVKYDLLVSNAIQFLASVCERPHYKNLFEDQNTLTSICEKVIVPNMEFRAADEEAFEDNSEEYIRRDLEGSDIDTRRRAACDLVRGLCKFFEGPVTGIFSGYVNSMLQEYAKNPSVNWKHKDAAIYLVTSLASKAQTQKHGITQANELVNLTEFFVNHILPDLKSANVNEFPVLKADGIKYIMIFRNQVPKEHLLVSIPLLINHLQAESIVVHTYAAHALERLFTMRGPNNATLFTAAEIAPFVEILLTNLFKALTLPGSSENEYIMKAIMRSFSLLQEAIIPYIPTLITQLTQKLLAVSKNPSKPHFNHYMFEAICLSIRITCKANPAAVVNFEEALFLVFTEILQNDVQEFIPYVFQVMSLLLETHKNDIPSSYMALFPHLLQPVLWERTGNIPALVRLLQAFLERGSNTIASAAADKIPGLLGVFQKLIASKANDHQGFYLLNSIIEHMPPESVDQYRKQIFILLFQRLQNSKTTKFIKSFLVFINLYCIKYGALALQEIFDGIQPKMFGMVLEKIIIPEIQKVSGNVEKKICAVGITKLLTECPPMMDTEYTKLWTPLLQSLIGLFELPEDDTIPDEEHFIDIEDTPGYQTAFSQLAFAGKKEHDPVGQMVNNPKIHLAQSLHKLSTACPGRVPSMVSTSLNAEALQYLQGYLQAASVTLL

CD63 (UniProt P08962) gave a log2 fold change [1] of 0.039, a log2 fold change (crizotinib) of -0.076 and a log2 fold change [2] of 0.009. It also gave a log2 fold change [3] of -0.013, a log2 fold change (duvelisib) of 0.014 and a log2 fold change (gandotinib) of -0.023. It also gave a log2 fold change (tozasertib) of -0.007, a log2 fold change [4] of -0.022 and a log2 fold change (doramapimod) of 0.033. It also gave a log2 fold change (ispinesib) of -0.092, a log2 fold change (bafetinib) of -0.069 and a log2 fold change [5] of -0.059. It also gave a log2 fold change (nilotinib) of -0.023, a log2 fold change [6] of 0.074 and a log2 fold change (dasatinib) of 0.021. It also gave a log2 fold change [7] of 0.002, a log2 fold change [8] of -0.047 and a log2 fold change [9] of 0.002. The log2 fold change (tipifarnib) was 0.043 and the log2 fold change (mubritinib) was -0.003.
CLPTM1L (UniProt Q96KA5) was tested, and the log2 fold change [1] was 0.036, the log2 fold change (crizotinib) was -0.08 and the log2 fold change [2] was 0.025. The log2 fold change [3] was -0.013, the log2 fold change (duvelisib) was 0.047 and the log2 fold change (gandotinib) was -0.268 (active). It also gave a log2 fold change (tozasertib) of 0.012, a log2 fold change [4] of 0 and a log2 fold change (doramapimod) of -0.012. For the same target, the log2 fold change (ispinesib) was -0.326 (active), the log2 fold change (bafetinib) was -0.186 and the log2 fold change [5] was 0.07. For the same target, the log2 fold change (nilotinib) was -0.103, the log2 fold change [6] was 0.009 and the log2 fold change (dasatinib) was -0.045. It also gave a log2 fold change [7] of -0.016, a log2 fold change [8] of -0.042 and a log2 fold change [9] of 0.011. It also gave a log2 fold change (tipifarnib) of -0.056 and a log2 fold change (mubritinib) of 0.02.
Work on CSE1L (UniProt P55060) yielded a log2 fold change [1] of 0.008, a log2 fold change (crizotinib) of -0.063 and a log2 fold change [2] of 0.083. It also gave a log2 fold change [3] of -0.067, a log2 fold change (duvelisib) of 0.01 and a log2 fold change (gandotinib) of -0.174. For the same target, the log2 fold change (tozasertib) was 0.066, the log2 fold change [4] was 0.024 and the log2 fold change (doramapimod) was -0.027. For the same target, the log2 fold change (ispinesib) was -0.003, the log2 fold change (bafetinib) was -0.041 and the log2 fold change [5] was 0.039. It also gave a log2 fold change (nilotinib) of -0.066, a log2 fold change [6] of -0.026 and a log2 fold change (dasatinib) of -0.08. The log2 fold change [7] was 0.012, the log2 fold change [8] was -0.005 and the log2 fold change [9] was 0.007. The log2 fold change (tipifarnib) was -0.101 and the log2 fold change (mubritinib) was 0.068.
With C16orf58 (UniProt Q96GQ5) the log2 fold change [1] was 0.011, the log2 fold change (crizotinib) was -0.057 and the log2 fold change [2] was 0.126. It also gave a log2 fold change [3] of 0, a log2 fold change (duvelisib) of 0.044 and a log2 fold change (gandotinib) of -0.08. The log2 fold change (tozasertib) was -0.028, the log2 fold change [4] was -0.035 and the log2 fold change (doramapimod) was 0.006. For the same target, the log2 fold change (ispinesib) was -0.309 (active), the log2 fold change (bafetinib) was -0.112 and the log2 fold change [5] was 0.052. The log2 fold change (nilotinib) was -0.036, the log2 fold change [6] was 0.029 and the log2 fold change (dasatinib) was -0.046. For the same target, the log2 fold change [7] was -0.01, the log2 fold change [8] was 0.084 and the log2 fold change [9] was 0.012. It also gave a log2 fold change (tipifarnib) of 0.003 and a log2 fold change (mubritinib) of 0.021.
For CASP3 (UniProt P42574), the log2 fold change [1] was 0.017, the log2 fold change (crizotinib) was 0.036 and the log2 fold change [2] was -0.059. For the same target, the log2 fold change [3] was -0.057, the log2 fold change (duvelisib) was -0.025 and the log2 fold change (gandotinib) was -0.019. For the same target, the log2 fold change (tozasertib) was -0.036, the log2 fold change [4] was -0.05 and the log2 fold change (doramapimod) was -0.022. The log2 fold change (ispinesib) was -0.004, the log2 fold change (bafetinib) was -0.031 and the log2 fold change [5] was -0.042. It also gave a log2 fold change (nilotinib) of 0.013, a log2 fold change [6] of -0.012 and a log2 fold change (dasatinib) of 0.002. For the same target, the log2 fold change [7] was -0.007, the log2 fold change [8] was 0.008 and the log2 fold change [9] was -0.022. The log2 fold change (tipifarnib) was -0.055 and the log2 fold change (mubritinib) was 0.007.
CNOT7 (UniProt Q9UIV1) showed a log2 fold change [1] of -0.052, a log2 fold change (crizotinib) of -0.097 and a log2 fold change [2] of 0.043. The log2 fold change [3] was 0.219, the log2 fold change (duvelisib) was 0.069 and the log2 fold change (gandotinib) was -0.003. For the same target, the log2 fold change (tozasertib) was -0.007, the log2 fold change [4] was 0.022 and the log2 fold change (doramapimod) was 0.07. The log2 fold change (ispinesib) was -0.072, the log2 fold change (bafetinib) was 0.059 and the log2 fold change [5] was -0.037. The log2 fold change (nilotinib) was -0.077, the log2 fold change [6] was -0.057 and the log2 fold change (dasatinib) was -0.255. It also gave a log2 fold change [7] of 0.002, a log2 fold change [8] of -0.034 and a log2 fold change [9] of -0.051. The log2 fold change (tipifarnib) was -0.075 and the log2 fold change (mubritinib) was 0.014.
In the case of CRK (UniProt P46108), the log2 fold change [1] is reported as 0.043, the log2 fold change (crizotinib) is reported as -1.02 (active) and the log2 fold change [2] is reported as 0.008. For the same target, the log2 fold change [3] was -0.064, the log2 fold change (duvelisib) was -0.025 and the log2 fold change (gandotinib) was -0.096. It also gave a log2 fold change (tozasertib) of -0.254, a log2 fold change [4] of 0.058 and a log2 fold change (doramapimod) of 0.01. For the same target, the log2 fold change (ispinesib) was -0.004, the log2 fold change (bafetinib) was -0.586 (active) and the log2 fold change [5] was -0.02. The log2 fold change (nilotinib) was -0.826 (active), the log2 fold change [6] was -0.136 and the log2 fold change (dasatinib) was -0.883 (active). For the same target, the log2 fold change [7] was 0.036, the log2 fold change [8] was -0.007 and the log2 fold change [9] was 0.03. The log2 fold change (tipifarnib) was 0.026 and the log2 fold change (mubritinib) was 0.075.
With CIZ1 (UniProt Q9ULV3) the log2 fold change [1] was -0.008, the log2 fold change (crizotinib) was -0.097 and the log2 fold change [2] was 0.017. The log2 fold change [3] was -0.079, the log2 fold change (duvelisib) was 0.004 and the log2 fold change (gandotinib) was -0.121. The log2 fold change (tozasertib) was 0.022, the log2 fold change [4] was 0.016 and the log2 fold change (doramapimod) was 0.005. It also gave a log2 fold change (ispinesib) of -0.015, a log2 fold change (bafetinib) of -0.063 and a log2 fold change [5] of 0.013. The log2 fold change (nilotinib) was 0.016, the log2 fold change [6] was -0.181 and the log2 fold change (dasatinib) was -0.016. For the same target, the log2 fold change [7] was -0.063, the log2 fold change [8] was 0.021 and the log2 fold change [9] was -0.066. For the same target, the log2 fold change (tipifarnib) was 0.008 and the log2 fold change (mubritinib) was 0.019.
